A short description of assay [1]: High Content Imaging Cell-Based qHTS for Inhibitors of the mTORC1 Signaling Pathway in MEF (Tsc2-/-, p53-/-) Cells (AID 2666).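 Further: percent of cells scored positive for phospho-rpS6 Ser235/236 immunostaining by imaging.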 The gist of the method:
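Phospho-rpS6 (Ser235/236) immunofluorescence, normalized and scored as % positive cells using rapamycin and DMSO controls, was read in empty-vector Tsc2-/-, p53-/- MEFs after 24 h compound exposure at 37 C; propidium iodide counted cells.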
On the technique in general: In qHTS, concentration-response curves come from the screen itself.

The target in assay [2] is Ubiquitin carboxyl-terminal hydrolase 2 (Homo sapiens) (UniProt O75604). The assay can be described thus: qHTS Validation Assay for Inhibitors of Ubiquitin-specific Protease USP2a Using CHOP2 as the Reporter (AID 463106). Further: potency means the concentration at half of the fitted maximal effect. The gist of the method: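 USP2 core (10 nM final) was preincubated with compound 30 min at RT in pH 8.0 Tris/CaCl2/beta-ME/CHAPS buffer. Ub-CHOP2 and reporter substrate (25 nM final each) were then added, with fluorescence (Ex 485/Em 531) read after 60 min. Data were normalized to NEM full inhibition and fitted to concentration-response curves.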
Sequence of Ubiquitin carboxyl-terminal hydrolase 2 (Homo sapiens) (O75604 whole entry, looked up): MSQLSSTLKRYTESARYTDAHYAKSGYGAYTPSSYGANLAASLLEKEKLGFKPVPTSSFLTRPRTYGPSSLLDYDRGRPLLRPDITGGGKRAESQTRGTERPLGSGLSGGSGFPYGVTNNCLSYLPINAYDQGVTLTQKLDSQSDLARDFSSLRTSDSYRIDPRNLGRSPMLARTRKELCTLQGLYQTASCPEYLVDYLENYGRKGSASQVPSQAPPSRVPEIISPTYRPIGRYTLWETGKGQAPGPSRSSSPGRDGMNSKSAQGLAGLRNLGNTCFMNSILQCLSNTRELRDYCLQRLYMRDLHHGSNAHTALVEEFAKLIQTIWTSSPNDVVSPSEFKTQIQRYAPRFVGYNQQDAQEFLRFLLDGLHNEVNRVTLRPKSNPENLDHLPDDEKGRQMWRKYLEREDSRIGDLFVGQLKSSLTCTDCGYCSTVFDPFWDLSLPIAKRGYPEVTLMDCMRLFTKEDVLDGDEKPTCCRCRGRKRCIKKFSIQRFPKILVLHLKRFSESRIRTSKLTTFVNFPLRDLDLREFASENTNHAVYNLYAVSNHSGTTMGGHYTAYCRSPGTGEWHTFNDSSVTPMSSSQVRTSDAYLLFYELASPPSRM

Assay [3] concerns the target DNA polymerase III PolC-type (Bacillus subtilis (strain 168)) (UniProt P13267). The assay can be described thus: qHTS Validation Assay for the Inhibitors of DNA Replication in Gram-Positive Bacteria (AID 485295).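 Further: reconstituted holoenzyme with PolC plus beta clamp SSB and primase; PicoGreen fluorescence of double-stranded DNA made on primed circular M13 template; series mostly up to about 57 µM.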 The gist of the method:
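PicoGreen fluorescence (ex 480–485/em 535–540 nm) reports dsDNA synthesized on ssM13Gori template with dNTPs/NTPs. Enzyme: holoenzyme rebuilt from purified PolC, beta subunit, SSB and primase. Compound preincubated before substrate addition; RT throughout.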

Assay [4] addresses Tumor susceptibility gene 101 protein (Homo sapiens) (UniProt Q99816). The assay is described as follows: qHTS Validation Assay for Iinhibitors of HIV-1 Budding by Blocking the Interaction of PTAP/TSG101 (AID 485342; calls by dose curve). In short, it runs like this:
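FP read-out: FITC-PTAP peptide, 50 nM final, binding Tsg101 binding domain, 10 uM final; 20 min r.t.; 10 mM HEPES pH 7.5, 0.15 M NaCl, 0.01% Tween 20, 3 mM EDTA, 0.1 mM TCEP.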

Assay [5] deals with Beta-2 adrenergic receptor (Homo sapiens) (UniProt P07550). The assay can be described thus: qHTS validation assay of beta-arrestin-biased ligands of beta2-adrenergic receptor (AID 485366). The gist of the method: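 Tango cells (recombinant beta2-AR with recombinant beta-arrestin; recruitment releases tTA driving luciferase) were treated with compounds titrated up to 46 microM for 18 hr at 37 degrees C. Luminescence gave %Activity, and concentration-response curves were curve-classified.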
Sequence of Beta-2 adrenergic receptor (Homo sapiens) (P07550 whole entry, looked up): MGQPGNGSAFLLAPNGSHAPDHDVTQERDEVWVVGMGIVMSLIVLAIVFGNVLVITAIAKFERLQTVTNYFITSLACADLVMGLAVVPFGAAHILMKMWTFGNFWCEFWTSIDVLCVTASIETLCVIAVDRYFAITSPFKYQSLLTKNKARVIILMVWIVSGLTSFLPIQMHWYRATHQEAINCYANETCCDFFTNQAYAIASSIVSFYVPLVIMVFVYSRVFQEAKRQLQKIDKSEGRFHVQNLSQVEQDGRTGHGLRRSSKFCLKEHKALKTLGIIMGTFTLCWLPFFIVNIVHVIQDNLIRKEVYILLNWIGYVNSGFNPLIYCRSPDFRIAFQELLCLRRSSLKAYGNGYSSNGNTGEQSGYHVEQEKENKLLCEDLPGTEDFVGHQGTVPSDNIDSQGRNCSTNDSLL

The target in assay [6] is ATP-dependent 6-phosphofructokinase (Trypanosoma brucei brucei) (UniProt O15648). The assay can be described thus: qHTS Validation Assay to Find Inhibitors of T. brucei phosphofructokinase (AID 485368). Further: potency means the concentration at half of the fitted maximal effect. In short, it runs like this:
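Compounds (up to 57 uM, titration series) were pinned into substrate buffer, then 1.25 nM PFK added; after 45 min at room temperature, ADP product was quantified by ADP-Glo luminescence and concentration-response curves fitted.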

Assay [7] concerns the target Thioredoxin reductase 1, cytoplasmic (Rattus norvegicus) (UniProt O89049). The assay can be described thus: qHTS Assay for Substrates of Mammalian Selenoprotein Thioredoxin Reductase 1 (TrxR1) (AID 488772).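 Further: NADPH fluorescence in the first read after selenite addition and not the 8 min delta; series mostly up to about 57 µM; a drop in NADPH fluorescence below the no-compound background marks a TrxR1 substrate.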 In short, it runs like this:
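Quantitative HTS in Tris-HCl buffer at pH 7.5 with EDTA and Tween-20, using rat TrxR1, 400 uM NADPH and 400 uM selenite (final). A fall in initial NADPH fluorescence relative to background marked substrate behaviour.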

Assay [8] has the same target. The assay can be described thus: qHTS Assay for Inhibitors of Mammalian Selenoprotein Thioredoxin Reductase 1 (TrxR1) (AID 488773). Further: nearly all actives have a fitted effect of over 40% in size. Further: potency means the concentration at half of the fitted maximal effect. The following applies: Potency: inhibition. In short, it runs like this:
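Steps: enzyme (90 nM) plus NADPH (400 uM final), 5 min at ~22 deg C; compound added, 15 min; selenite (400 uM final) added; fluorescence followed for 8 min. Concentration-response curves derived from the normalized delta values.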

Assay [9] addresses Flap endonuclease 1 (Homo sapiens) (UniProt P39748). The assay can be described thus: qHTS Validation Assay for the Inhibitors of Human Flap endonuclease 1 (FEN1) (AID 488816). Further: potency means the concentration at half of the fitted maximal effect. The gist of the method: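 Human FEN1 (10 nM) preincubated 15 min at room temperature with compounds, then flap DNA substrate added at 50 nM final. Fluorescence read at 0 and 15 min; concentration-response fitted with four-parameter Hill equation.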

Assay [10] deals with M-phase phosphoprotein 8 (Homo sapiens) (UniProt Q99549). The assay can be described thus: qHTS Validation Assay for Inhibitors for MPP8 Chromodomain Interactions with Methylated Histone Tails (AID 488949). Further: nearly all actives have a fitted effect of over 55% in size. Further: potency means the concentration at half of the fitted maximal effect. The gist of the method:
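AlphaScreen read-out: streptavidin donor and nickel chelate acceptor beads (final 10 ug/mL), 30 min in the dark at RT. Complex of 50 nM MPP8 and 50 nM b-H3(1-18)K9me3 peptide had been exposed to compounds for 30 min beforehand.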

Assay [11] addresses Chromobox protein homolog 1 (Homo sapiens) (UniProt P83916). The assay is described as follows: qHTS Validation Assay for Inhibitors of HP1-beta Chromodomain Interactions with Methylated Histone Tails (AID 488953). Further: nearly all actives have a fitted effect of over 50% in size. Further: potency means the concentration at half of the fitted maximal effect. In short, it runs like this: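 HP1-beta (50 nM) preformed 30 min with biotinylated H3(1-18)K9me3 peptide (50 nM) in PBS pH 7.4, 0.01% Tween-20. Compounds added for 30 min at room temperature. Complex disruption read by AlphaScreen with streptavidin donor/nickel chelate acceptor beads (10 ug/mL each).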

The target in assay [12] is Methanococcus maripaludis chaperonin (MmCpn) (UniProt Q6LX38). The assay is described as follows: High-Throughput Screening for Modulators of Cytosolic Chaperonin Activity: MmCpn Primary Screen (AID 488978). The gist of the method: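 ADP formation read by HTRF Transcreener, 665/590 nm emission after 320 nm excitation. Enzyme: archaeal chaperonin at 50 nM final; substrate ATP 30 uM final; 10 min, 37C, after 5 min compound preincubation at RT.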
Sequence of Methanococcus maripaludis chaperonin (MmCpn) (Q6LX38 1-543): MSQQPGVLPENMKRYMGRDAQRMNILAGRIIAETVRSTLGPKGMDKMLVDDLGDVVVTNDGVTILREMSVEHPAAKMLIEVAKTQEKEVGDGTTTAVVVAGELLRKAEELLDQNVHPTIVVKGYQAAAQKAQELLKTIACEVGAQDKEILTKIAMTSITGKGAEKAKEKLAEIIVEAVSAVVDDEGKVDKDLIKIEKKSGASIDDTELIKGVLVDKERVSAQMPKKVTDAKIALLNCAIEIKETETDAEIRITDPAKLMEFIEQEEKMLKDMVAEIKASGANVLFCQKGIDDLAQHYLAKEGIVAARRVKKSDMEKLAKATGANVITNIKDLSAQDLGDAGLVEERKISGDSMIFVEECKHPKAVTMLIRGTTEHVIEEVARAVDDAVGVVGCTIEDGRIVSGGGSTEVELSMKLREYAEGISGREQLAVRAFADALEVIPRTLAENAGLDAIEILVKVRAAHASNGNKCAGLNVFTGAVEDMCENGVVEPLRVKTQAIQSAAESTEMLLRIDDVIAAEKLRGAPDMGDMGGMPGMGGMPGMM

A short description of assay [13]: Quantitative high throughput screen for delayed death inhibitors of the malarial parasite plastid, 96 hour incubation (AID 488745). Further: nearly all actives have a fitted effect of over 70% in size. Further: potency means the concentration at half of the fitted maximal effect. In short, it runs like this: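 Luciferase-expressing P. falciparum in erythrocytes (2% hematocrit, 0.1% parasitemia) incubated with compound for 96 h at 37 C, 5% CO2, in RPMI 1640 with 0.5% Albumax. Growth inhibition read as decreased luminescence.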

Assay [14] can be described thus: Quantitative high throughput screen for delayed death inhibitors of the malarial parasite plastid, 48 hour incubation (AID 488752). Further: nearly all actives have a fitted effect of over 65% in size. Further: potency means the concentration at half of the fitted maximal effect. The gist of the method: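 Erythrocytes infected with firefly luciferase-expressing P. falciparum (2% hematocrit, 0.1% parasitemia) cultured with compound for 48 h at 37 C, 5% CO2, in RPMI 1640/0.5% Albumax. Growth inhibition read as loss of luminescence.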

Assay [15] can be described thus: High Content Imaging Cell-Based qHTS for Inhibitors of the mTORC1 Signaling Pathway in MEF Cells (AID 2667).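 Further: Tsc2-/- p53-/- MEFs stably re-expressing wild-type Tsc2 exposed 24 h; series mostly up to about 38 µM.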 In short, it runs like this:
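WT MEFs (Tsc2-/-, p53-/- re-expressing Tsc2), in DMEM + 10% FBS, were treated with compound for 24 h at 37 C. Cells were then fixed and stained for phospho-rpS6 Ser235/236 with propidium iodide as cell count. Values are % positive cells, with thresholds set against rapamycin-treated cells.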

Assay [16] is described as follows: Validation screen for small molecules that induce DNA re-replication in MCF 10A normal breast cells (AID 463097). Further: potency means the concentration at half of the fitted maximal effect; nearly all actives have a fitted effect of over 60% in size. The gist of the method:
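250 MCF 10A cells/well; compound pin-transferred; 48 hr, 37 C, 5% CO2; Hoechst 40 min; imaged 405/500-530 nm. Hits = more high-intensity nuclei.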

Assay [17] can be described thus: Cytometry Cell-Based qHTS for Inhibitors of the mTORC1 Signaling Pathway in MEF cells (AID 2668). Further: potency means the concentration at half of the fitted maximal effect. The gist of the method: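 Read-out: phospho-rpS6 Ser235/236 immunofluorescence normalized to propidium iodide intensity, scored as % active cells against a rapamycin (7.5 nM) threshold. Cells: Tsc2-/-, p53-/- MEFs stably expressing WT Tsc2, compound-treated 24 hrs at 37 degree Celsius.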

The nature of assay [18]: qHTS Validation Assay to Find Inhibitors of Chronic Active B-Cell Receptor Signaling (AID 485345; active means well fitted curve in the direction sought with a large enough effect in the main read-out, with a control signal flat, not every such curve was filed as active). The gist of the method:
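TMD8 ABC-DLBCL cells stably carrying doxycycline-inducible IkappaBalpha–green luciferase fusion plus unfused red luciferase; compounds 46 uM to 3 nM, 4 h at 37C with doxycycline. Corrected green/red luminescence ratio normalized to 10 uM MG-132 and basal cell wells; curves fitted.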

“And” between values parts separate entries of the source, which are not always exact repeats. Equal entries are not always repeated. Results filed as inconclusive are left out. The source made the active and inactive calls. Unless noted, the call rests on the fitted dose curve; in most records, active means well fitted curve in the direction sought with a large enough effect; inconclusive means small, poorly fitted or top-dose-only effect, or another doubt; inactive means no such curve, though single readings can be large; an effect the other way counts as inactive or inconclusive.

Sequence of Chromobox protein homolog 1 (Homo sapiens) (P83916 whole entry, looked up): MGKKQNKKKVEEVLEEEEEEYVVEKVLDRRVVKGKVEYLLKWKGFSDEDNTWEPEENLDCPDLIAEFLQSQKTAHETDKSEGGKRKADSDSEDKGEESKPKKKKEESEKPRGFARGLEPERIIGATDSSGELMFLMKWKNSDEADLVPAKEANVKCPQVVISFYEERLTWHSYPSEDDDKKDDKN
Sequence of Flap endonuclease 1 (Homo sapiens) (P39748 whole entry, looked up): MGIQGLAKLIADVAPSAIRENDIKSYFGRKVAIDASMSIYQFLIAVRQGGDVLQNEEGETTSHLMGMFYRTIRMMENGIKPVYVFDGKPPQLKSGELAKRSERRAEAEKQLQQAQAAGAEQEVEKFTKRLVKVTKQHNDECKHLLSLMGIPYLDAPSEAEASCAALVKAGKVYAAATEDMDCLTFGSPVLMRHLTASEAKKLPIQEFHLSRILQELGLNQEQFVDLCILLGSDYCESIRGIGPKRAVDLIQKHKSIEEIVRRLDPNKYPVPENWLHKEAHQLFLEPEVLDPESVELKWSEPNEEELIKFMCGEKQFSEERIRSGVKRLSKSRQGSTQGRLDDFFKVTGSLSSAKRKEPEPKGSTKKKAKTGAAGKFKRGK
Sequence of Tumor susceptibility gene 101 protein (Homo sapiens) (Q99816 whole entry, looked up, the tested form may be a part): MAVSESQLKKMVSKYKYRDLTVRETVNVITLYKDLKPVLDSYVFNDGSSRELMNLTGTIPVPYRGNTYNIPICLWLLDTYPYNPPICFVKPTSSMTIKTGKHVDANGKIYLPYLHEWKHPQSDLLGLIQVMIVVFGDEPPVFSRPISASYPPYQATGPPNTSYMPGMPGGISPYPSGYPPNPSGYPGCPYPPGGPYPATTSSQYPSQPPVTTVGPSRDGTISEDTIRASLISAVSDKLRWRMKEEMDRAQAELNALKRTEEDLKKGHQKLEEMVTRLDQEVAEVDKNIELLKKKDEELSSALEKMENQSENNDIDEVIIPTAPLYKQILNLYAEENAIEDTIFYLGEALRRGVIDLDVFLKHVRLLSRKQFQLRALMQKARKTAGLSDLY
Sequence of DNA polymerase III PolC-type (Bacillus subtilis (strain 168)) (P13267 whole entry, looked up): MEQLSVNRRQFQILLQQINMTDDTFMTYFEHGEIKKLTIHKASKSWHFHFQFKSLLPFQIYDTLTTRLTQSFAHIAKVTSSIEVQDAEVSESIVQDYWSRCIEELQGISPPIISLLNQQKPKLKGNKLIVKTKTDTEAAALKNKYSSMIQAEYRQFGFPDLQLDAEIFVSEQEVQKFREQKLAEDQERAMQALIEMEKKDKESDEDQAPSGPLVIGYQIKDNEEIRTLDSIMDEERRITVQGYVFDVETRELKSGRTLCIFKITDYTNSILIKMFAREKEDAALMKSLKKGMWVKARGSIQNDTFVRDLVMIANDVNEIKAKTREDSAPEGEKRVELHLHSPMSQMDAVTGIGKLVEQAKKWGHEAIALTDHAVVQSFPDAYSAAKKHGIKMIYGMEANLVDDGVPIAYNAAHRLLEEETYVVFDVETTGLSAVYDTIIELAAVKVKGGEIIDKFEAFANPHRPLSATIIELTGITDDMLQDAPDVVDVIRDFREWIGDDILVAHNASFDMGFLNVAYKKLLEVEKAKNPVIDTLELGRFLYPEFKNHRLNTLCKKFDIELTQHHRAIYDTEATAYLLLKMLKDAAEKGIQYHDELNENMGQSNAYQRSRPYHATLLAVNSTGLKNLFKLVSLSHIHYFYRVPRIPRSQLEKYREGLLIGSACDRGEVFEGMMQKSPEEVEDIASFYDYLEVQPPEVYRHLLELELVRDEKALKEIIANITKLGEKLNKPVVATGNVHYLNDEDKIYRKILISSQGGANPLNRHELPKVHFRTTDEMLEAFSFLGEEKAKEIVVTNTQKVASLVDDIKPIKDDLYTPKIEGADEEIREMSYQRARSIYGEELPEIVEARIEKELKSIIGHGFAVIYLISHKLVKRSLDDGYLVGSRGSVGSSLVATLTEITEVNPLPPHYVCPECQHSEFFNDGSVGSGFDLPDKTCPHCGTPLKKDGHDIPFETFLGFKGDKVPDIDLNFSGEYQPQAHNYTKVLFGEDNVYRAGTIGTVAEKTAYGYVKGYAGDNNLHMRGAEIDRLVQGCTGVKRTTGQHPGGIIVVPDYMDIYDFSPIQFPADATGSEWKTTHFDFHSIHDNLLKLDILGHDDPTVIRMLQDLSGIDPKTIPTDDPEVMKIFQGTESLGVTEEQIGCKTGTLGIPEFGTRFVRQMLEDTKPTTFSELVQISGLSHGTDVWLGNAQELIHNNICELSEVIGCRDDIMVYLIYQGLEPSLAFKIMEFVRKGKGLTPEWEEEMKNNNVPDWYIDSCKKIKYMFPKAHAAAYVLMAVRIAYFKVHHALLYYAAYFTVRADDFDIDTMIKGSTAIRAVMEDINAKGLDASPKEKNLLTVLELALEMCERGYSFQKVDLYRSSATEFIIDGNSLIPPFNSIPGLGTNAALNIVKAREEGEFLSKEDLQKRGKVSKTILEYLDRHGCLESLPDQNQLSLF
Sequence of ATP-dependent 6-phosphofructokinase (Trypanosoma brucei brucei) (O15648 whole entry, looked up): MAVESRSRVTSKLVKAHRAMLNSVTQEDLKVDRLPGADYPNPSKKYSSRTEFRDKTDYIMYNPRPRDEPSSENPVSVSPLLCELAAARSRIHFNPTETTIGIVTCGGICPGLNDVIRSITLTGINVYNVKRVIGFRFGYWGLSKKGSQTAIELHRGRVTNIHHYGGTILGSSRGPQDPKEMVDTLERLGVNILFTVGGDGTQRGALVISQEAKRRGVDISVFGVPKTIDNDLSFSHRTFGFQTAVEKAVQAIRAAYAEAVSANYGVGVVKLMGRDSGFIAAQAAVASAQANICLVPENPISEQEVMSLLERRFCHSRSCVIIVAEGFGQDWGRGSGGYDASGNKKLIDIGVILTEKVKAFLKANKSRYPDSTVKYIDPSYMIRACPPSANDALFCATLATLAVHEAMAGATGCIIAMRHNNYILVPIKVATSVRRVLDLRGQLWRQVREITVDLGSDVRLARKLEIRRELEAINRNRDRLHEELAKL
Sequence of Thioredoxin reductase 1, cytoplasmic (Rattus norvegicus) (O89049 whole entry, looked up): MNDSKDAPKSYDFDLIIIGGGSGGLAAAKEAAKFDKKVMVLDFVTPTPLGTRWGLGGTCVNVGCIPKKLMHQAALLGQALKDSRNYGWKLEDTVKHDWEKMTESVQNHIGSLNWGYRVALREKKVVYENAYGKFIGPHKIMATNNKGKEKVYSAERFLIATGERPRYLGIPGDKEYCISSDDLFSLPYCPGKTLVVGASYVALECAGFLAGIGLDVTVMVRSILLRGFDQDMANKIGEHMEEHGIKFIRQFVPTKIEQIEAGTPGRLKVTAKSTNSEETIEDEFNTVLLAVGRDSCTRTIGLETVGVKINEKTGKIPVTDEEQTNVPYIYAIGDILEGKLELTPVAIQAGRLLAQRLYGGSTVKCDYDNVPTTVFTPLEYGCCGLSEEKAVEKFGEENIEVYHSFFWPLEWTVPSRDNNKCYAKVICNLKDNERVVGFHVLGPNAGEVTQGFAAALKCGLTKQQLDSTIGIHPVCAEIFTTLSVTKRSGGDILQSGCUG

For `COc1cc([C@@H]2c3cc4c(cc3[C@H](O)C3COC(=O)[C@@H]32)OCO4)cc(OC)c1OC` (some centres not stated), the Potency entry in assay [1], in assay [2], in assay [3], in assay [6], in assay [8] and in assay [9] was “inactive” throughout. The Potency entry in assay [10] and in assay [11] was “inactive” each time. The outcome in [4], in [5], in assay [7] and in assay [12] was inactive.
On to `O=c1oc(Cl)c(Cl)c2ccccc12`, for which the Potency entry in assay [2], in [3], in assay [6], in assay [13], in assay [14] and in assay [9] was “inactive” in each case. Also, the call in assay [4], in assay [5], in [7] and in assay [12] was inactive.
Turning to `C=C1C(=O)O[C@@H]2[C@H]3O[C@]3(C)CCC=C(C)CC[C@@H]12`, the Potency result in assay [15], in assay [2], in [3], in assay [6], in [14] and in assay [9] was “inactive” throughout. Moreover, the Potency entry in [10] and in [11] was “inactive” in each case. Further, the Potency in [16] was 14.1 µM (active); in [8] it was 16.8 µM (active). For the same compound, the compound was called inactive in assay [4], in assay [7] and in assay [12].
For the compound `CN1CCCC1CCOC(C)(c1ccccc1)c1ccc(Cl)cc1` (configuration not stated), the Potency result in [1], in assay [2], in assay [3], in assay [8] and in assay [10] was “inactive” each time. Moreover, the compound was classed as inactive in [4], in assay [5], in [7] and in assay [12]. Besides, the Potency was 8.28 µM (active) in assay [13] and 10.4 µM (active) in assay [14].
For the compound `COc1cc(/C=C(\C#N)C(=O)c2ccc(O)c(O)c2)cc(I)c1O`, the Potency entry in [1], in assay [15], in [17] and in assay [13] was “inactive” each time. Moreover, the Potency in [2] is 14.7 µM (active); in assay [6], 6.01 µM (active); in assay [9] it was 0.844 µM (active); in [10], 8.91 µM (active) and 8.44 µM (active); in assay [11] it was 10 µM (active). The compound was called inactive in assay [4], in assay [5], in [7] and in assay [12].
`Cc1nc2n(c(=O)c1CCN1CCC(c3noc4cc(F)ccc34)CC1)CCCC2O` (configuration not stated): the Potency entry in assay [1], in assay [15], in assay [17], in [2], in assay [3] and in assay [6] was “inactive” in each case. For the same compound, the Potency entry in assay [8], in assay [10] and in [11] was “inactive” each time. Also, the outcome in assay [4], in assay [18], in assay [7] and in assay [12] was inactive.
For the compound `CNCCc1cnc(CCC(c2ccccc2)c2ccccc2)[nH]1`, the Potency in [17] was 11.7 µM (active). The Potency entry in [2], in [3], in assay [8], in assay [9] and in assay [10] was “inactive” in each case. Besides, the compound was called inactive in [4], in [5], in assay [7] and in assay [12].

(Values after PubChem BioAssay (NCATS).)
